For 23 compounds, inhibition results are on record in PubChem BioAssay AID2803 (The Scripps Research Institute Molecular Screening Center, 2010).

Hit rate of the full screen: of about 2,000 compounds, about 1,300 (65%) were called active. Rule as the data show it: active = inhibition above about 43%; inactive = the rest. The set was probably picked from earlier hits. Not all results are given here.

In the assay the target is Prolyl endopeptidase-like (Homo sapiens) (UniProt Q4J6C6). Put plainly: human PREPL enzyme inhibitors, confirmation, biochemical, fluorescence polarization (AID 2803).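 Also: 0% = protein with DMSO and 100% = wells lacking protein.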 The following applies: recombinant PREPL, fluorescence polarization activity probe; at 5.96 µM; active compounds read high. Background: In fluorescence polarisation assays a small probe gives low polarisation when free and higher when bound to something large.
Sequence of Prolyl endopeptidase-like (Homo sapiens) (Q4J6C6 whole entry, looked up): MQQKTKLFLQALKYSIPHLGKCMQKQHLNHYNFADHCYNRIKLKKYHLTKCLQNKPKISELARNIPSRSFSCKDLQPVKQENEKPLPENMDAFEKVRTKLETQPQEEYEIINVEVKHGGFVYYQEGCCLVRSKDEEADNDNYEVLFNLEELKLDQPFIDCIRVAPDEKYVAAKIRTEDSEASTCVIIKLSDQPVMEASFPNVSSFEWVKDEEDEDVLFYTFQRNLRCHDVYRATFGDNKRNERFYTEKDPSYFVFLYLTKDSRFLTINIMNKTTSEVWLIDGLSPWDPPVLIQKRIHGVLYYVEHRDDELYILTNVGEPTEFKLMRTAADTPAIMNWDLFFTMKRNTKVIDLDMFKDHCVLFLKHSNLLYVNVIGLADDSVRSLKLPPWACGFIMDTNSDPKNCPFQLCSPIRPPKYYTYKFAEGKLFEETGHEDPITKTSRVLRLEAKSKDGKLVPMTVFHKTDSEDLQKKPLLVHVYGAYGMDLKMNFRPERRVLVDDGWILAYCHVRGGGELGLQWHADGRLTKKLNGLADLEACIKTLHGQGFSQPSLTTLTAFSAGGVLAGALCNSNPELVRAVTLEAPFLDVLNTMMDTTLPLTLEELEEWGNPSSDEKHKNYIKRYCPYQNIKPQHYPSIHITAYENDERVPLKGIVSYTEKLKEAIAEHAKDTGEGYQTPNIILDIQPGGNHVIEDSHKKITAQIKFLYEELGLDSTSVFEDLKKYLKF
In general, inhibition refers to the change of the read-out against control, counted positive when it falls. `COc1ccc2cc1Oc1ccc(cc1)C[C@H]1c3cc(c(OC)cc3CCN1C)Oc1c(O)c(OC)cc3c1[C@H](C2)N(C)CC3`: the inhibition was 55.2% (active). The figure for `COc1ccc2cc(C(=O)C3CCCN(C(=O)c4sc(C)nc4C)C3)ccc2c1` (stereo not drawn) is 31.8% (inactive); for `CCN(CC)c1ccc2cc(C(N)=O)/c(=N\NC(=O)c3ccncc3)oc2c1` it is 56.2% (active); for `COC(=O)Cc1nc2ccccc2[nH]1` it is 7.22% (inactive). In the case of `Oc1c(CN2CCCC2)cc(COCc2ccccc2)c2cccnc12` it was 69.6% (active). On to `CN1CCN(c2ccc(NC(=O)COc3ccc(Cl)cc3Cl)cc2)CC1`, for which the inhibition is 58% (active). Regarding `CC[C@@H](C)[C@@H]1CN([C@@H](C)CN2CCC[C@H]2CN2C(N)=NC[C@H]2C(C)C)C(=N)N1CCc1ccc(Cl)c(Cl)c1`, the inhibition was 66.1% (active). The figure for `O=C(NNc1c2ccccc2nc2ccccc12)c1cc2ccccc2cc1O` is 23.9% (inactive); for `O=C(OCC(=O)N1CCN(c2ccccc2)CC1)c1ccc([N+](=O)[O-])s1` it is 22.6% (inactive); for `Cc1ccc(OCC(=O)Nc2ccc(N3CCN(C(=O)c4ccco4)CC3)cc2)c(C)c1` it is 52.6% (active). The figure for `CCN1/C(=C\c2ccc3ccccc3[n+]2CC)Sc2cc(C)ccc21` is 61.6% (active). With `CCN1/C(=C/c2ccc3ccc(C)cc3[n+]2CC)Sc2ccccc21`, the inhibition is 52.8% (active). `CC(=O)Nc1ccc(S(=O)(=O)Nc2ccc(N3CCCCC3)cc2)cc1`: the inhibition was 46.4% (active). The figure for `Cc1nc([N+](=O)[O-])nn1C12CC3CC(CC(Br)(C3)C1)C2` is 8.94% (inactive). In the case of `C#CCOCCOCCOCCNc1nc(N2CCN(C(=O)CCCCCCCCCCNC(=O)Cn3cc(CCCCCN)nn3)CC2)nc(N2CCN(C(=O)CCCCCCCCCCNC(=O)[C@H](CO)n3cc(CCCSC)nn3)CC2)n1` it was 63.1% (active); in that of `CCC(CO)Oc1cc(NCc2ccccc2)c2ncn(C3CCCC3)c2c1` (stereo not drawn), 12% (inactive). In the case of `Cc1ccc(N2CCN(C3=NC(=O)/C(=C\c4cccs4)S3)CC2)cc1` it was 44.4% (active); in that of `N#C/C(=C/c1ccc(N2CCCCC2)o1)C(=O)NCCc1c[nH]c2ccccc12`, 78.5% (active). Turning to `COCCN(CCOC)c1nc(N)c2c(N)nc3c(c2c1C#N)CC(=O)N3Cc1ccc(Cl)cc1`, the inhibition was 19.2% (inactive). The figure for `C[C@@H](CN1CCC[C@H]1CN1C(N)=NC[C@@H]1Cc1ccccc1)N1C[C@@H](Cc2ccccc2)N(CCCC2CCCC2)C1=N` is 42.6% (inactive). The figure for `Cc1ccc(C2CC(c3cccc(C)c3)n3nc(N)nc3N2)cc1` (stereo not drawn) is 53.7% (active); for `O=C(N/N=C/c1cccnc1)c1cc2ccccc2cc1O` it is 5.89% (inactive); for `O=C1c2ccccc2C(=O)c2c1cccc2N1CCN(C/C=C/c2ccccc2)CC1` it is 80.7% (active).
